According to PubChem BioAssay (NCATS):
Records with an inconclusive call do not appear. Calls of active or inactive are those of the source. Calls follow the shape of the dose curve; as a rule, active = well fitted cell-killing curve with a large enough effect; inconclusive = small, poorly fitted or top-dose-only effect; inactive = flat fitted curve, though single readings scatter. Peptide text beside a SMILES is read from it. * marks the point of attachment. Cbz = O=C(OCc1ccccc1)*
Potency is read from the fitted curve at half-maximal effect.

Test: Quantitative highthroughput screen to assess conditional lethalithy of NOMO1 cells grown in RPMI1640 with dialyzed fetal bovine serum (RPMI+ds) (AID 1963877); also: nearly all actives have a fitted effect of over 30% in size
Conditions: NOMO1 in RPMI+dialyzed FBS viability, ATP luminescence, 48 h; series mostly up to 45.8 µM; viability: at the top concentration
Text: Assay Provider: Jason Cantor Ph.D.
Department of Biochemistry
University of Wisconsin-Madison, Madison, WI, USA
Chemical screening studies have identified drug sensitivities across hundreds of cancer cell lines but most putative therapeutics fail to translate. Discovery and development of drug candidates in models that more accurately reflect nutrient levels in human blood is a major challenge. Here we performed high-throughput screens in conventional versus Human Plasma-Like Medium (HPLM) to identify compounds that were "missed" when screening using the artificial culture condition. Sets of conditional anticancer compounds spanned phases of clinical development and included non-oncology drugs were assessed. […] We also traced conditional phenotypes for several chemotherapeutics to availability of HPLM-specific metabolites and confirmed others for compounds whose reported targets are encoded by nonessential genes. Our findings establish generalizable strategies for exploiting conditional lethality in HPLM to reveal therapeutic candidates and mechanisms of action in cancer cells.
Described herein are the results of each viability screens against three cell lines: NOMO1 (an acute myeloid leukemia cell line); P12-Ichikawa (a T-cell acute lymphoblastic leukemia); and SEM (a B-cell ALL). Each assay was screened using 3 different cell culture media: homemade human plasma-Like medium with 10% dialyzed fetal bovine serum (HPLM+ds); RPMI1640 with 10% untreated FBS and 5mM glucose (RPMI+s); and RPMI1640 with 10% dialyzed fetal bovine serum and 5 mM glucose (RPMI+ds).
PROTOCOL TABLE (as described by Inglese J, Shamu CE and Guy RK. 2007)
SEQUENCE No. (e.g., 1, 2, 3, etc.); […] (e.g., Cells, Incubation, Reagent, etc.); VALUE and DESCRIPTION.
1; Cells; 5 uL; white, solid bottom 1536-well Greiner assay plate.
2; Compounds; 23 nL; Kalypsis pin tool (Wako USA) equipped with a 1536-well pin head to transfer to the assay plates.
3; Incubation; 48 hours; 37C incubation.
4; Reagent; 3 uL; CellTiter Glo (Promega).
5; Incubation; 5 min, room temperature
6; Detection; Luminescence, Viewlux PerkinElmer.
NOTES (numbers refer to Sequence numbers above)
1. Briefly, 5 ul of cell reagent was dispensed using a Multidrop Combi Dispenser. The NOMO1 and SEM cells were plated at 500 cells/well and the P12-Ichikawa line at 1000 cells/well.
2. After seeding the cells, 23 nL of MIPE 4.1 library compounds (in DMSO) were added to each plate using a Kalypsys 1536 Pintool dispenser. Bortezomib at final concentration of […] and DMSO were added to each plate as positive and negative controls respectively. For each screen, MIPE 4.1 compounds were added over an eleven-point concentration range […] in 3-fold dilutions.
3. Each plate was covered with a stainless steel gasketed lid to prevent evaporation and incubated for 48 hour at 37C, 95% relative humidity, and 5% CO2.
4-5. Three microliter CellTilter-GloTM luminescent substrate mix (Promega) reagent was added to the assay plate and incubated at room temperature for 5 min.
6. The luminescence signal was measured using a ViewLux (PerkinElmer) multiplate reader with a 2 second exposure time per plate. Data for each compound were normalized as percent viability such that measurements for DMSO and the empty well controls in each plate were defined as 100% and 0%, respectively.
For `COc1cc(NS(=O)(=O)c2ccc(N)cc2)nc(OC)n1`, the “viability” value was 97.4% (inactive). With `C=CCc1cc(OC)c(O)c(C(=O)NCCO)c1` the “viability” value was 88% (inactive). For `CC1(C)[C@H]2CC[C@]3(C)[C@@H](C(=O)C=C4[C@@H]5C[C@@](C)(C(=O)O)CC[C@]5(C)CC[C@]43C)[C@@]2(C)CC[C@@H]1O`, the “viability” value was 103% (inactive). For `CN1[C@@H]2CCC[C@@H]1CC(NC(=O)c1nn(C)c3ccccc13)C2` (stereo not given in full), the “viability” value was 99.5% (inactive). With `CC(=O)O[C@H]1C[C@@H]2CC[C@H]3[C@H]4C[C@H]([N+]5(C)CCCCC5)[C@@H](OC(C)=O)[C@@]4(C)CC[C@@H]3[C@@]2(C)C[C@H]1N1CCCCC1` the “viability” value was 104% (inactive). For `CCOC(=O)C1=C[C@@H](OC(CC)CC)[C@H](NC(C)=O)[C@@H](N)C1`, the “viability” value was 99.3% (inactive). For `CC(C)c1c(C(=O)Nc2ccccc2)c(-c2ccccc2)c(-c2ccc(F)cc2)n1CC[C@H](O)C[C@@H](O)CC(=O)O`, the Potency was 16600 nM (active). For `O=C(O)c1cc(=O)c2c(OCC(O)COc3cccc4oc(C(=O)O)cc(=O)c34)cccc2o1`, the “viability” value was 106% (inactive). For `O=c1cc(-c2ccc(O)cc2)oc2cc(O)cc(O)c12`, the Potency was 18700 nM (active). In the case of `CC(C)C[C@H](NC(=O)[C@@H](NC(=O)c1cccc(-c2ccccc2)n1)[C@@H](C)O)B(O)O`, the Potency is reported as 105 nM (active). In the case of `CC(C)(O)CC[C@@H](O)[C@](C)(O)[C@H]1CC[C@@]2(O)C3=CC(=O)[C@@H]4C[C@@H](O)[C@@H](O)C[C@]4(C)[C@@H]3CC[C@]12C`, the “viability” value is reported as 105% (inactive). In the case of `O=c1c2ccccc2nc2n1CCc1c-2[nH]c2ccccc12`, the “viability” value is reported as 91.4% (inactive). For `Cn1c(Nc2ccc(C(F)(F)F)cc2)nc2cc(Oc3ccnc(-c4ncc(C(F)(F)F)[nH]4)c3)ccc21`, the Potency was 23500 nM (active). With `CCCCc1oc2ccc(NS(C)(=O)=O)cc2c1C(=O)c1ccc(OCCCN(CCCC)CCCC)cc1` the Potency was 2090 nM (active). With `CC(C)[C@H](C(=O)Nc1ccc(C(=O)NO)cc1)c1ccccc1` the Potency was 2640 nM (active). With `CC(=O)SCC(Cc1ccccc1)C(=O)NCC(=O)OCc1ccccc1` (stereo not given) the Potency was 6620 nM (active). With `CN1CCc2c(n(Cc3ccc(C(=O)NO)cc3)c3ccccc23)C1` the “viability” value was 82.2% (inactive). With `N#CC(=Cc1ccc(O)c(O)c1)C(=O)NCc1ccccc1` the “viability” value was 94.7% (inactive). With `Cc1ccnc2c1NC(=O)c1cccnc1N2C1CC1` the Potency was 2090 nM (active). In the case of `O=C(c1ccc(Nc2nccc(-c3cc4ccccc4s3)n2)cc1)N1CCC(N2CCCC2)CC1`, the Potency is reported as 26400 nM (active). With `CCc1cc(C(N)=S)ccn1` the “viability” value was 107% (inactive). With `O=c1c(O)c(-c2ccc(O)cc2O)oc2cc(O)cc(O)c12` the “viability” value was 95.1% (inactive). In the case of `COc1ccccc1OCC(O)CN1CCN(CC(=O)Nc2c(C)cccc2C)CC1` (stereo not given), the “viability” value is reported as 94.1% (inactive). In the case of `CC(C)(Sc1ccc(CCN(CCCCC2CCCCC2)C(=O)NC2CCCCC2)cc1)C(=O)O`, the “viability” value is reported as 101% (inactive). In the case of `O=c1[nH]c(=O)n([C@H]2C[C@@H](O)[C@@H](CO)O2)cc1F`, the Potency is reported as 14.8 nM (active). With `Clc1ccc(C(Cn2ccnc2)OCc2c(Cl)cccc2Cl)c(Cl)c1` (stereo not given) the “viability” value was 94.6% (inactive). With `CCC(C)n1ncn(-c2ccc(N3CCN(c4ccc(OC[C@H]5CO[C@](Cn6cncn6)(c6ccc(Cl)cc6Cl)O5)cc4)CC3)cc2)c1=O` (stereo not given in full) the “viability” value was 89.9% (inactive). With `CC(=NNC(=S)N1CCC1)c1ccccn1` the Potency was 5.3 nM (active). For `Nc1ccn(C[C@@H](CO)OCP(=O)(O)O)c(=O)n1`, the “viability” value was 112% [at 23.2 µM] (inactive). With `COc1ccc(-n2nc(C(N)=O)c3c2C(=O)N(c2ccc(N4CCCCC4=O)cc2)CC3)cc1` the Potency was 235 nM (active). For `O=C(O)c1ccccc1C(=O)Nc1ccc(-c2ccccc2)cc1`, the “viability” value was 94.1% (inactive). For `Cc1coc2c1C(=O)C(=O)c1c-2ccc2c1CCCC2(C)C`, the “viability” value was 101% (inactive). In the case of `CC(C)CN(C[C@@H](O)[C@H](Cc1ccccc1)NC(=O)O[C@H]1CO[C@H]2OCC[C@H]21)S(=O)(=O)c1ccc(N)cc1`, the “viability” value is reported as 97.6% (inactive). For `CC(C)C[C@@H](C=O)NC(=O)[C@H](CC(C)C)NC(=O)[C@H](CC(C)C)NC(=O)OCc1ccccc1` (Cbz-Leu-Leu-Leu-aldehyde), the Potency was 2090 nM (active). For `CCN(CC)CCOc1ccc(Nc2ncc3cc(-c4c(Cl)cccc4Cl)c(=O)n(C)c3n2)cc1`, the Potency was 2960 nM (active). In the case of `Oc1cc(O)cc(C=Cc2ccc(O)c(O)c2)c1`, the “viability” value is reported as 82.3% (inactive). In the case of `O=C1CSC(=O)N1C(CCc1ccncc1)COc1ccc(-c2cccc([N+](=O)[O-])c2)cc1` (stereo not given), the “viability” value is reported as 89.3% (inactive). For `O=C(Nc1ccc(Oc2ccnc3[nH]ccc23)c(F)c1)c1cccn(-c2ccc(F)cc2)c1=O`, the “viability” value was 97.2% (inactive). With `O=C(O)C=Cc1ccc(Cn2ccnc2)cc1` the “viability” value was 113% (inactive). In the case of `O=C1Nc2ccc(I)cc2C1=Cc1cc(Br)c(O)c(Br)c1`, the “viability” value is reported as 91.2% (inactive).
